From PubChem BioAssay AID504690 (Sanford-Burnham Center for Chemical Genomics, 2011) come the findings set out here.

In all, about 350,000 compounds went through this assay and about 2,700 (0.77%) were called active. Only a selection was taken, and actives are over-represented in it overall. Values without a mark were called inactive.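 Rule for the calls: active = inhibition reaching at least a set limit at 20 µM in the primary screen (cut at about 59% in these data); inactive = the rest.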

What is called inhibition is the drop in the measured response relative to a control, in per cent.

The test system of the test is glucose-6-phosphate dehydrogenase-6-phosphogluconolactonase (Plasmodium falciparum 3D7). In words: inhibition of malaria parasite G6PD (PfGluPho) – biochemical, fluorescence intensity, uHTS, primary screen (AID 504690).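 Note: 0% = DMSO wells with substrate and 100% = DMSO wells lacking glucose-6-phosphate.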 To be noted: PfGluPho enzyme, NADPH resazurin-diaphorase fluorescence; at 20 µM; hits give high values. For orientation: Resazurin is reduced to fluorescent resorufin, in cell work by metabolically active cells.
For `CCc1ccc(-n2c(=S)sc3c(=O)n(-c4ccccc4OC)c(=S)[nH]c32)cc1`, the inhibition was 55.6%.
With `COc1ccc(Nc2ncnc3sc(C)cc23)cc1`, the inhibition is 4.18%.
In the case of `Cc1nc([N+](=O)[O-])nn1C12CC3CC(CC(Br)(C3)C1)C2`, the inhibition was 71% (active).
For the compound `CN(C)C(=O)c1ccc(NC(=O)COC(=O)c2cc3c(s2)CCCCC3)cc1`, the inhibition was -5.04%.
Turning to `O=[N+]([O-])c1ccc(COc2ccccc2CN2CCOCC2)cc1`, the inhibition is 36.1%.
On to `O=C1NC(=Nc2ccc(Cl)cc2)SC1Cc1cccc(Cl)c1Cl` (centres undefined), for which the inhibition is -30.1%.
In the case of `Cc1ccc(OCC(=O)NC(C)c2ccccc2)c([N+](=O)[O-])n1` (centres undefined), the inhibition is -11.2%.
For the compound `Cc1ccc(-n2c(-c3ccc(Cl)cc3)n[nH]c2=S)cc1`, the inhibition was 39.8%.
As for `COc1ccc(Cl)cc1NC(=O)CN(C)C(=O)c1cc2ccccc2cc1OC`, the figure is 11.4%; as for `COc1ccc(Cl)cc1NC(=O)CCS(=O)(=O)c1ccc(Br)cc1`, 43%; as for `CNN/C(N=Cc1ccc([N+](=O)[O-])s1)=N\S(=O)(=O)c1cc(C)c(Cl)cc1SCc1ccccc1`, 5.23%.
For the compound `CCOC(=O)CSc1nnc(NC(=O)c2cccc(S(=O)(=O)N3CCCCC3)c2)s1`, the inhibition is -28.5%.
Under `Cc1cc(C)c2c(c1)c(C)cc1nnc(SCC(=O)NCc3ccco3)n12` stands 46.3%.
Under `CCOC(=O)c1sc(NC(=O)CSc2nc(C)cc(C(F)(F)F)n2)c(C#N)c1C` stands 60.4% (active).
As for `S=C(c1ccc(-c2ccccc2)o1)N1CCCCC1`, the inhibition was 52.2%.
As for `O=S1(=O)N=C(N(CCO)/N=C/c2ccccc2F)c2ccccc21`, the figure is -22.8%.
Under `COc1ccccc1C(=O)N1CCNC(=O)C1CC(=O)Nc1ccc(Cl)cc1` (centres undefined) stands -0.83%; under `O=C(CC1Oc2ccccc2NC1=O)NCCCN1CCN(Cc2ccccc2)CC1` (centres undefined), 17.8%.
Under `COc1ccccc1CNC(=O)COn1nnc2ccc(S(=O)(=O)N3CCOCC3)cc21` stands -5.31%; under `O=C(C1CC(=O)N(C2CCCCC2)C1)N1CCN(c2ccccc2)CC1` (centres undefined), 1.77%; under `COc1cc(OC)c(C(=O)Nc2ccc(N(C)C)cc2)cc1OC`, 70.5% (active).
For `COc1ccc(S(=O)(=O)N2CCOCC2)cc1NC(=O)Cc1coc2cc(C)ccc12`, the inhibition is -4.24%.
Under `CC1(c2ccc3ccccc3c2)NC(=O)N(CC(N)=O)C1=O` (centres undefined) stands -14%; under `CC(C)C(c1nnnn1C1CCCCC1)N1CCN(C(=O)c2ccco2)CC1` (centres undefined), -12.7%.
Under `S=c1[nH]nc(-c2cc(-c3ccccc3)n[nH]2)n1/N=C/c1c2ccccc2cc2ccccc12` stands 59.1% (active); under `CC1CCC(NS(=O)(=O)c2ccc3c(c2)n(C)c(=O)c(=O)n3C)CC1` (centres undefined), -1.38%.
For `Cc1cccc(C)c1NC(=O)CNC(=O)c1c(C)nn(-c2ccccc2)c1C`, the inhibition is -4.32%.
As for `CC(C)(C)NS(=O)(=O)CC12CCC(CC1=O)C2(C)C` (centres undefined), the figure is -13.3%.
As to `COc1ccc2cc(-c3[nH]ncc3CNCCn3nc(C)cc3C)ccc2c1`, the inhibition was -4.25%.
Under `CCOC(=O)C1(CCOc2ccccc2)CCN(C(=O)c2cncs2)CC1` stands -8.03%.
For the compound `CC(C)CCC(=O)Nc1cc(S(=O)(=O)N2CCOCC2)ccc1N1CCCC1`, the inhibition was 10.5%.
As for `COc1cc(C(=S)NCc2ccccc2)cc(Br)c1O`, the figure is 66.8% (active); as for `O=C(NCCc1ccccc1)C(=O)NCC1OCCN1S(=O)(=O)c1cccs1` (centres undefined), -3.06%.
Under `COc1ccc(OC)c(/C=C/C(=O)c2ccc3c(c2)OCO3)c1` stands 2.18%; under `Cc1ccc(C(O)P(=O)(OC(C)C)c2ccc(N(C)C)cc2)cc1` (centres undefined), -15%; under `COc1ccc2cc1Oc1ccc(cc1)C[C@H]1c3cc(c(OC)cc3CCN1C)Oc1c(O)c(OC)cc3c1[C@H](C2)N(C)CC3`, 10.2%.
As for `OCC[C@H]1C[C@H](O)[C@@H](O)[C@]2(Cc3ccccc3CO2)O1`, the figure is 0.59%.
Take `CC(=O)N1CC[n+]2c(-c3ccc([N+](=O)[O-])cc3)csc21`: the inhibition was 60.6% (active).
Under `Cc1ccc(-c2nc3ccc(Cl)cn3c2Cc2ccccc2)cc1` stands 87.1% (active); under `O=C(CCc1ccc(O)cc1)NN=Cc1cc(Br)ccc1O`, -4.92%; under `COc1ccc(OCc2n[nH]c(=S)n2N)cc1`, 71.3% (active).
As for `Cn1cnnc1SCC(=O)Nc1ccc(N2CCOCC2)cc1`, the figure is 7.84%; as for `COC(=O)C1(CCSC)NC(c2ccc(OC)cc2OC)C2C(=O)N(c3cccc(C(C)=O)c3)C(=O)C21` (centres undefined), -2.47%; as for `O=C(Nc1nncs1)c1cccc(S(=O)(=O)N2CCCCC2)c1`, -40.8%.
For `O=C(CCN1C(=O)c2ccncc2C1=O)Nc1cc(F)ccc1F`, the inhibition was -12.6%.
As for `Oc1c(CN2CCOCC2)ccc(CN2CCOCC2)c1O`, the figure is 91.2% (active); as for `CC(Oc1ccc(F)cc1)C(=O)N1CCN(c2ncccn2)CC1` (centres undefined), 8.63%.
Under `CCCCn1nc(C(=O)Nc2ccc(S(=O)(=O)Nc3ncccn3)cc2)c2ccccc2c1=O` stands -8.76%; under `COc1cc(C=NNC(=O)c2cccnc2)ccc1OC(=O)c1ccccc1F`, 0.22%; under `Fc1ccc(OCc2nn3c(Cn4nnc5ccccc54)nnc3s2)cc1`, 57.3%.
Under `COc1cc(OC)c(C(=O)Nc2ccccc2-c2ccccc2)cc1OC` stands 6.28%; under `NC(=O)C1=C[C@@H](c2ccc3c(c2)OCO3)C[C@@H](OCCCCO)O1`, 17.6%; under `Cc1ccc2oc(=O)ccc2c1`, -9.67%.
`Nc1ccc2[nH]c(=S)sc2c1`: the inhibition was 74.7% (active).
Turning to `CCCCn1c(N)c(N(CC(C)C)C(=O)c2cccc(S(=O)(=O)N3CC(C)OC(C)C3)c2)c(=O)[nH]c1=O` (centres undefined), the inhibition was -1.62%.
Under `Cc1ccc(-c2cc(C(=O)NCc3cn(C)nc3C)c3cc(Br)ccc3n2)cc1` stands 3.11%; under `O=Cc1cn(-c2ccccc2)nc1-c1ccccn1`, -1.58%; under `CCN1CCCC1CNC(=O)c1ccc2c(c1)NC(=O)/C(=C\c1ccccc1F)S2` (centres undefined), 127% (active).
As for `COc1ccc2[nH]c(=O)c(C3c4cc(OC)c(OC)cc4CCN3C(=O)c3ccco3)cc2c1` (centres undefined), the figure is 8.2%.
